Only some compounds are listed: those with a hit (about 12% of all), similar ones and a draw of the others.
HP1b chromo inh – blocks HP1-beta chromodomain binding to methylated histone tails; P83916; AlphaScreen HP1-beta / biotin-H3K9me3 peptide binding; Potency, µM (doses to about 114 µM), inactives show at the top dose activity change, negative = inhibition, actives largely listed as inhibitors; hit rate 0.56% among 390,000; also: nearly all actives have a fitted effect of over 70% in size
Target sequence (P83916 whole entry, looked up): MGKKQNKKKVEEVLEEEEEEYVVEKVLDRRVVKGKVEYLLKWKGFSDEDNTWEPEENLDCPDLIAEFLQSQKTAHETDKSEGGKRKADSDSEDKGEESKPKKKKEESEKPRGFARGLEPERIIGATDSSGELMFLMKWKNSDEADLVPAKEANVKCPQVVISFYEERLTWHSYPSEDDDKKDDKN
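Compound inhibition of the preformed complex between 50 nM HP1-beta and 50 nM biotinylated H3K9me3 peptide was read by AlphaScreen. Buffer was PBS pH 7.4 with 0.01% Tween-20. Incubations ran 30 min at room temperature, with 10 ug/mL donor/acceptor beads.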
G9a inh – G9a (human) methyltransferase inhibition; Q96KQ7; G9a H3K9 monomethylation, AlphaScreen, 2 h; Potency, µM (series often up to 102 µM), without a hit: top-dose activity, negative = inhibition, actives largely listed as inhibitors; hit rate 8.8% among 350,000; also: % is scaled to controls: 0 for no effect and ±100 for the full control effect; nearly all actives have a fitted effect of over 75% in size
Target sequence (Q96KQ7 913-1193 limits assumed): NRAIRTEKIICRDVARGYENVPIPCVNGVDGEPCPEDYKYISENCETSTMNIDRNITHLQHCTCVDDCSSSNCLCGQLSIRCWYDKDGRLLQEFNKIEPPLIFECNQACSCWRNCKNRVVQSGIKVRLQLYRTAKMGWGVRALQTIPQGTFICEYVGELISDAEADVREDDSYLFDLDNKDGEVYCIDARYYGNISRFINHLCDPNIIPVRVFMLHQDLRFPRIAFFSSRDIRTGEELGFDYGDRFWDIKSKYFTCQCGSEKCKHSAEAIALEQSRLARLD
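Readings reflect AlphaScreen signal from monomethyl-H3K9 antibody detection. HMT at 20 nM; substrate b-H3K9 500 nM; cofactor SAM 20 uM; 2 h RT reaction; compounds tested as titrations in qHTS with 15 min preincubation.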
Sfp inh – Sfp phosphopantetheinyl transferase inhibition; Biochemical Sfp PPTase activity, qHTS; Potency, µM, for inactives: largest response in the series, negative = inhibition, usual class: inhibitors; Q9F4F7; AID 1490; hit rate 3.5% among 310,000;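 also: the enzyme is Sfp with the accession as filed and its product quenches rhodamine fluorescence; 0% = enzyme reaction without inhibitor and -100% = no enzyme wells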
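Reaction rates are the 30-min fluorescence difference (ex 525, em 598 nm) in wells containing 15 nM Sfp, 5 uM rhodamine-CoA and 12.5 uM BHQ-2-YbbR at pH 7.6 with 10 mM MgCl2.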
JMJD2A Tudor inh – blocks the human JMJD2A Tudor domain | O75164 | AlphaScreen JMJD2A-Tudor / H3K4me3 peptide binding | Potency, µM (series often up to 114 µM), without a hit: at the highest dose activity change, negative = inhibition, usual class: inhibitors | hit rate 4.4% among 390,000 | AID 504339; also: % is scaled to controls: 0 for no effect and ±100 for the full control effect; nearly all actives have a fitted effect of over 50% in size
L3MBTL1 inh – L3MBTL1 (human) inhibition. Q9Y468. AlphaScreen L3MBTL1–H3K9me1 peptide binding. Potency, µM (titrated, usually from 57.1 µM), for inactives: top-dose activity, negative = inhibition, actives largely listed as inhibitors. hit rate 0.66% among 230,000. AID 485360; also: % is scaled to controls: 0 for no effect and ±100 for the full control effect; nearly all actives have a fitted effect of over 60% in size
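Displacement of a biotinylated histone H3(1-15) peptide monomethylated at Lys9 (75 nM) from L3MBTL1 (50 nM) was measured by AlphaScreen after a 30 min room-temperature compound incubation; cefsulodin titration served as intraplate control.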
BAZ2B block – inhibitors of human BAZ2B bromodomain. AlphaScreen BAZ2B-H3K14Ac peptide displacement. Potency, µM (top dose mostly 114 µM), inactives show at the top dose activity change, negative = inhibition, usual class: inhibitors. hit rate 4.4% among 360,000. AID 504333; also: % is scaled to controls: 0 for no effect and ±100 for the full control effect; nearly all actives have a fitted effect of over 60% in size
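Inhibition is scored as reduced AlphaScreen emission. The BAZ2B/b-H3(5-23)K14Ac complex (50 nM each) in PBS pH 7.4, 0.01% Tween-20 meets compound (up to 110 uM) for 30 min at RT before bead addition.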
* = called active by the depositor; ? = inconclusive; / = no result given; [ ] = remark or other dose. Calls follow the shape of the dose curve; as a rule, active = well fitted curve in the direction sought with a large enough effect; inconclusive = small, poorly fitted or top-dose-only effect, or another doubt; inactive = no such curve, though single readings can be large; an effect the other way counts as inactive or inconclusive. Potency is read from the fitted curve at half-maximal effect.

SMILES	HP1b chromo inh	G9a inh	Sfp inh	JMJD2A Tudor inh	L3MBTL1 inh	BAZ2B block
O=C(CN1CCOc2ccccc21)NCc1ccc(Cl)cc1	28%	50µM*	-9%	-18%	-13%	?
CCOc1ccc(Cl)cc1/C=C1/C(=O)ON=C1C	14%	?	50µM*	-6%	/	?
CC(=O)c1cccc(NC(=O)CC2S/C(=N/N=C/c3ccccc3)NC2=O)c1 (configuration not stated)	58%	42%[59 µM]	-12%	3%	/	-17%
CN(Cc1ccc(Br)cc1)CC(O)COc1cccc(Br)c1 (configuration not stated)	?	22µM*	-16%	5µM*	/	79µM*
COc1ccc(NS(=O)(=O)c2ccc(C)c(C(=O)NC3CCN(Cc4ccccc4)CC3)c2)cc1	-1%	-18%	3%	-22%	/	-20%
Cc1cccnc1NC(=S)Nc1ncccc1C	25%	20%[2.33 µM]	-21%	-3%	4%	4%
Cc1cc(C=C2C(=O)c3ccccc3C2=O)c(C)n1-c1ccc(C(=O)O)cc1	-11%	35µM*	?	-27%	?	?
COc1ccccc1/C=C(\C#N)c1nc(-c2cc3ccccc3oc2=O)cs1	48%	2%[59 µM]	/	-10%	/	-1%
Cc1cc(C)n(CCNC(=O)CC2C(=O)NCCN2Cc2ccccc2C(F)(F)F)n1 (configuration not stated)	-26%	45µM*	-5%	-21%	2%	-1%
O=C(O)CC/C(=C\c1ccc(N2CCOCC2)c([N+](=O)[O-])c1)c1nc2ccccc2s1	-11%	?	17%	?	-14%	35µM*
Cc1ccc(C2=NN(CC(=O)NCCc3ccccc3)C(=O)CC2)cc1	-9%	-10%[59 µM]	/	-21%	/	-10%
COc1cc([N+](=O)[O-])ccc1NC(=S)Nn1cnnc1	?	10µM*	20µM*	-33%	/	?
CCOc1ccc(S(=O)(=O)N2CCOCC2)cc1NC(=O)CN1C(=O)NC(C)(c2ccccc2)C1=O (configuration not stated)	20%	-12%[2.33 µM]	/	-4%	-1%	8%
O=C(c1cccc(NS(=O)(=O)c2ccccc2)c1)N1CCCCC1	31%	?	/	3%	32%	0%
Cc1ccc2nc(-c3ccc(C)o3)c(Nc3ccc4c(c3)OCCO4)n2c1	7%	4.5µM*	/	?	/	?
COc1ccccc1C(CNC(=O)c1ccc(S(=O)(=O)N2CCCCC2)cc1)N(C)C (configuration not stated)	31%	-7%[2.33 µM]	/	-13%	-3%	4%
COc1ccc(NC(C)=O)cc1NC(=O)CN1CCN(CC(=O)Nc2ccccc2Cl)CC1	62%	/	0%	-4%	?	-6%
CCn1c(C(=O)NCc2ccc(OC(C)C)cc2)cc2oc3ccccc3c21	15%	-5%[59 µM]	/	-33%	/	-18%
COc1cc(Cl)ccc1NC(=S)N(CCCN1CCOCC1)Cc1cn(C)c2ccccc12	?	18µM*	11µM*	?	-13%	?
COC(=O)c1c(C(=O)OC)c(-c2cccc(Cl)c2)n2c1CS(=O)(=O)C2	31%	5%	8%	-12%	/	-5%
Cc1ccc(NC(=O)Cn2nc(N3CCN(c4ccccc4)CC3)ccc2=O)cc1F	5%	-33%[59 µM]	/	-36%	/	-34%
CCc1ccc(C(c2ccccc2)c2c[nH]c3ccc(C)cc23)s1 (configuration not stated)	?	?	/	56µM*	/	?
Cn1ncc(Cl)c1C(=O)N1CCC(Cc2ccccc2)CC1	16%	?	3%	-12%	/	-4%
Cc1ccc2nc(-c3cccc(S(=O)(=O)N(C)C)c3)cn2c1	32%	7%[59 µM]	6%	-2%	-6%	-1%
C#CCOCCOCCOCCNc1nc(N2CCN(C(=O)CCCCCCCCCCNC(=O)Cn3cc(C[C@@H](C)O)nn3)CC2)nc(N2CCN(C(=O)CCCCCCCCCCNC(=O)[C@H](CCCN=C(N)N)n3cc(C[C@@H](C)CC)nn3)CC2)n1	?	-35%[2.33 µM]	/	45µM*	?	?
SMILES	HP1b chromo inh	G9a inh	Sfp inh	JMJD2A Tudor inh	L3MBTL1 inh	BAZ2B block
O=C(NNC(=O)c1cccc2ccccc12)c1ccccc1O	33%	-5%	4%	-9%	/	-7%
CCOc1ccc2nc(SCC(=O)NCc3ccccc3)[nH]c2c1	24%	-8%[0.501 µM]	0%	-5%	-4%[2.29 µM]	6%
CCCNC(=O)C(Cc1ccccc1)NC(=O)c1ccc(C(F)(F)F)cc1 (configuration not stated)	54%	-9%[2.33 µM]	/	-5%	5%	6%
CCCCN(C(=O)c1ccccc1F)c1c(N)n(CCC)c(=O)[nH]c1=O	29%	8%	8%	79µM*	/	-12%
Nc1c(C(=O)Nc2cccc(Cl)c2Cl)sc2nc(-c3cccnc3)ccc12	64%	89µM*	-1%	-12%	-5%	-2%
COc1ccc(N2CCN(C(c3cccc(OC)c3OC)c3nnnn3C3CCCC3)CC2)cc1 (configuration not stated)	?	13µM*	-7%	45µM*	?	40µM*
Cc1ccc(-c2csc(NC(=O)CSc3nnc4c(n3)[nH]c3ccccc34)n2)cc1	27%	-6%	4%	8%	0%	3%
CCCCCCCCCCCCCCCCn1cc[n+](C)c1	13%	-11%	22µM*	-2%	27%	2%
COc1ccc(N(C(=O)c2cccnc2)S(=O)(=O)c2ccc(F)cc2)cc1	55%	11%	14%	-5%	-4%	-30%
COc1ccc(N=N/C(C(C)=O)=C(/C)O)cc1	-4%	1%	14%	-30%	-9%	-29%
CCCNC(=O)c1ccccc1NC(=O)c1ccc2c(c1)NC(=O)C(C)S2 (configuration not stated)	19%	-2%	5%	-27%	/	?
C=CCn1c(C(C)NC(=O)c2ccc(C)cc2)n[nH]c1=S (configuration not stated)	24%	40µM*	-1%	8.9µM*	13%	3%
C/C(CC(=O)Nc1ccc(N(C)C)cc1)=N\NC(=O)c1ccccc1O	-18%	50µM*	1%	56µM*	-22%	35µM*
COc1ccc2c(c1)C(=O)C(=O)N2	31%	-10%[59 µM]	-10%	-2%[57.1 µM]	-11%	?
CN(C)S(=O)(=O)c1ccc(=S)[nH]c1	?	1.4µM*	?	56µM*	9%	/
CCOc1cc(CN2CCc3c([nH]c4ccccc34)C2)ccc1OC	?	11µM*	-21%	3.2µM*	-12%	50µM*

Source: PubChem (National Center for Advancing Translational Sciences (NCATS))
